Experimental data taken from PubChem BioAssay (NCI).
About 79,000 compounds went through this panel and 15% of them were active in at least one assay; those are over-represented in the sample as a whole. Calls of active or inactive are those of the source. Rule as the data show it: active = growth inhibition above about 70%; inactive = the rest.

What was measured:
[1] = NCI Yeast Anticancer Drug Screen. Data for the wt2 strain (AID 169);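 also: 0% = growth of vehicle-treated yeast cultures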; settings: S. cerevisiae wt2 strain growth inhibition, hits give high values
In short: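 Steps: yeast strain treated with compound; growth recorded; inhibition calculated relative to cultures given vehicle alone.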

[2] = NCI Yeast Anticancer Drug Screen. Data for the mlh1 strain (AID 171);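 also: 0% = growth of vehicle-treated control cultures of the same strain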; settings: S. cerevisiae mlh1 strain growth inhibition, hits give high values
In short: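 Yeast screen: mutant strain plus compound, growth scored against vehicle control wells.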

[3] = NCI Yeast Anticancer Drug Screen. Data for the sgs1 strain (AID 173);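 also: 0% = growth of vehicle-only control cultures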; settings: S. cerevisiae sgs1 mutant, hits give high values
In short: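 Inhibition of yeast growth served as the measure. The mutant strain was treated with each compound, and growth was normalised to cultures receiving vehicle alone.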

[4] = NCI Yeast Anticancer Drug Screen. Data for the mlh1 rad18 strain (AID 175); settings: S. cerevisiae mlh1 rad18 strain growth inhibition, hits give high values
In short: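 Compound-treated yeast growth, normalised to vehicle controls. Strain bears defined DNA repair mutations.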

[5] = NCI Yeast Anticancer Drug Screen. Data for the rad52 strain (AID 147);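 also: 0% = growth of vehicle-treated control cultures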; settings: S. cerevisiae rad52 mutant growth inhibition, hits give high values
In short: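 Genetically altered yeast (DNA damage repair defect) treated with compound; inhibition calculated relative to vehicle.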

[6] = NCI Yeast Anticancer Drug Screen. Data for the wt1 strain (AID 149);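 also: 0% = growth of vehicle-treated wt1 cultures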; settings: S. cerevisiae wt1 strain (SPY 50644) growth inhibition, hits give high values
In short: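 Yeast wt1 strain exposed to compounds; growth inhibition measured relative to vehicle-treated controls.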

[7] = NCI Yeast Anticancer Drug Screen. Data for the rad50EPP+ strain (AID 151);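 also: 0% = growth of vehicle-treated control cultures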; settings: S. cerevisiae rad50 mutant strain, hits give high values
In short: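 Strain rad50EPP+; compound exposure; % growth inhibition vs vehicle.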

[8] = NCI Yeast Anticancer Drug Screen. Data for the mgt1 strain (AID 153); settings: S. cerevisiae mgt1 mutant growth inhibition, hits give high values
In short: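 Read-out: yeast growth inhibition vs vehicle control. Strain mgt1, drawn from a panel altered in DNA damage repair or cell cycle control.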

[9] = NCI Yeast Anticancer Drug Screen. Data for the rad50 strain (AID 155);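 also: 0% = growth of vehicle-only cultures of the same strain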; settings: S. cerevisiae rad50 strain growth inhibition, hits give high values
In short: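 Yeast carrying a defined DNA repair defect were exposed to test compounds, and growth was compared with vehicle-treated controls to give percent inhibition.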

[10] = NCI Yeast Anticancer Drug Screen. Data for the mec2-1 strain (AID 157); settings: S. cerevisiae mec2-1 strain, hits give high values
In short: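 Cells of the genetically defined mec2-1 yeast strain are incubated with test compound. Inhibition of growth is calculated against vehicle-treated controls.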

[11] = NCI Yeast Anticancer Drug Screen. Data for the rad14 strain (AID 159);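 also: 0% = growth of vehicle-treated control cultures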; settings: S. cerevisiae rad14 strain growth inhibition, hits give high values
In short: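 Yeast cells carrying a defined DNA-repair defect were exposed to compounds, and growth inhibition was calculated relative to vehicle-treated control cultures.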

[12] = NCI Yeast Anticancer Drug Screen. Data for the sgs1 mgt1 strain (AID 161);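 also: 0% = growth of cultures given vehicle only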; settings: S. cerevisiae sgs1 mgt1 strain, hits give high values
In short: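 Test agents were incubated with a DNA-repair-mutant yeast strain. Growth was then read and compared against vehicle-treated controls.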

[13] = NCI Yeast Anticancer Drug Screen. Data for the CLN2oe strain (AID 163);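 also: 0% = growth of vehicle-only control cultures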; settings: S. cerevisiae CLN2oe strain, hits give high values
In short: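 Strain altered in cell-cycle control, incubated with compound; growth compared to solvent-treated controls.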

[14] = NCI Yeast Anticancer Drug Screen. Data for the cln2 rad14 strain (AID 165);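 also: 0% = growth equal to vehicle treated cultures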; settings: S. cerevisiae cln2 rad14 strain, hits give high values
In short: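 The screen exposed genetically defined yeast (cln2 rad14) to test compounds and scored growth inhibition relative to vehicle-treated controls.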

[15] = NCI Yeast Anticancer Drug Screen. Data for the bub3 strain (AID 167); settings: S. cerevisiae bub3 mutant strain, hits give high values
In short: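 Compounds were applied to a genetically altered yeast strain carrying a cell-cycle control defect. Growth inhibition was scored against vehicle-treated controls.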

[16] = at 5.0 µM (retest, dose inferred, filed as 0.5)
[17] = at 50.0 µM (retest, dose inferred, filed as 5.0)

Measured: growth inhibition

CCOc1ccccc1N=Cc1c2ccccc2cc2ccccc12
active: [1]; at 11.0 µM 96% | [1]; at 33.0 µM 98% | [1]; at 100.0 µM 97% | [2]; at 11.0 µM 97% | [2]; at 33.0 µM 98% | [2]; at 100.0 µM 97% | [3]; at 11.0 µM 96% | [3]; at 33.0 µM 97% | [3]; at 100.0 µM 96% | [4]; [17] 98% | [4]; at 50.0 µM 86.5%
inactive: [1]; at 1.2 µM -4% | [1]; at 3.7 µM 34% | [2]; at 1.2 µM 18% | [2]; at 3.7 µM 56% | [3]; at 1.2 µM -18% | [3]; at 3.7 µM 24% | [4]; [16] 38%

CC[N+](CC)(CC)c1ccccc1
inactive: [5]; at 1.2 µM 8% | [5]; at 3.7 µM -7% | [5]; at 11.0 µM 0% | [5]; at 33.0 µM -3% | [5]; at 100.0 µM -6% | [6]; at 1.2 µM -21% | [6]; at 3.7 µM -27% | [6]; at 11.0 µM -28% | [6]; at 33.0 µM -26% | [6]; at 100.0 µM -28% | [7]; at 1.2 µM -8% | [7]; at 3.7 µM -14% | [7]; at 11.0 µM -14% | [7]; at 33.0 µM -22% | [7]; at 100.0 µM -20% | [8]; at 1.2 µM 1% | [8]; at 3.7 µM 1% | [8]; at 11.0 µM -6% | [8]; at 33.0 µM 8% | [8]; at 100.0 µM -8% | [9]; at 1.2 µM 19% | [9]; at 3.7 µM 24% | [9]; [16] 17% | [9]; at 11.0 µM 16% | [9]; at 33.0 µM 14% | [9]; at 50.0 µM 62.5% | [9]; at 100.0 µM 21% | [10]; at 1.2 µM -5% | [10]; at 3.7 µM -3% | [10]; [16] 35% | [10]; at 11.0 µM -8% | [10]; at 33.0 µM 1% | [10]; at 50.0 µM -1.75% | [10]; at 100.0 µM 8% | [11]; at 1.2 µM -28% | [11]; at 3.7 µM -36% | [11]; at 11.0 µM -34% | [11]; at 33.0 µM -33% | [11]; at 100.0 µM -25% | [12]; [16] -21% | [12]; [17] -13% | [12]; at 50.0 µM 39.8% | [13]; at 1.2 µM 16% | [13]; at 3.7 µM 5% | [13]; at 11.0 µM 8% | [13]; at 33.0 µM -11% | [13]; at 100.0 µM -8% | [14]; [16] 20% | [14]; [17] 33% | [14]; at 50.0 µM 24.1% | [15]; at 1.2 µM 16% | [15]; at 3.7 µM 15% | [15]; [16] 31% | [15]; at 11.0 µM 15% | [15]; at 33.0 µM 19% | [15]; [17] 26% | [15]; at 100.0 µM 11% | [1]; at 1.2 µM -23% | [1]; at 3.7 µM -32% | [1]; at 11.0 µM -32% | [1]; at 33.0 µM -23% | [1]; at 100.0 µM -30% | [2]; at 1.2 µM -26% | [2]; at 3.7 µM -46% | [2]; at 11.0 µM -43% | [2]; at 33.0 µM -43% | [2]; at 100.0 µM -42% | [3]; at 1.2 µM -15% | [3]; at 3.7 µM -21% | [3]; at 11.0 µM -22% | [3]; at 33.0 µM -19% | [3]; at 100.0 µM -23% | [4]; [16] 30% | [4]; at 50.0 µM 26.2%
active: [9]; [17] 98% | [10]; [17] 98% | [15]; at 50.0 µM 75.5% | [4]; [17] 99%

CCOC(=O)c1ccc(NC(=O)O/N=C(/Cl)C(C)C)cc1
active: [5]; at 100.0 µM 98% | [6]; at 100.0 µM 97% | [7]; at 100.0 µM 87% | [8]; at 33.0 µM 73% | [8]; at 100.0 µM 99% | [9]; [17] 92% | [9]; at 100.0 µM 98% | [10]; [17] 95% | [10]; at 50.0 µM 85.5% | [10]; at 100.0 µM 99% | [11]; at 100.0 µM 99% | [12]; [17] 98% | [12]; at 50.0 µM 81.8% | [13]; at 100.0 µM 97% | [14]; [17] 87% | [15]; [17] 97% | [15]; at 50.0 µM 76.6% | [15]; at 100.0 µM 98% | [1]; at 33.0 µM 91% | [1]; at 100.0 µM 99% | [2]; at 33.0 µM 84% | [2]; at 100.0 µM 99% | [3]; at 33.0 µM 93% | [3]; at 100.0 µM 99% | [4]; [17] 95%
inactive: [5]; at 1.2 µM -2% | [5]; at 3.7 µM 3% | [5]; at 11.0 µM 14% | [5]; at 33.0 µM 58% | [6]; at 1.2 µM -1% | [6]; at 3.7 µM -6% | [6]; at 11.0 µM -11% | [6]; at 33.0 µM -14% | [7]; at 1.2 µM 1% | [7]; at 3.7 µM 8% | [7]; at 11.0 µM 22% | [7]; at 33.0 µM 44% | [8]; at 1.2 µM -3% | [8]; at 3.7 µM -7% | [8]; at 11.0 µM -5% | [9]; at 1.2 µM -1% | [9]; at 3.7 µM 4% | [9]; [16] 5% | [9]; at 11.0 µM 7% | [9]; at 33.0 µM 48% | [9]; at 50.0 µM 55.4% | [10]; at 1.2 µM 1% | [10]; at 3.7 µM 1% | [10]; [16] -19% | [10]; at 11.0 µM 3% | [10]; at 33.0 µM 45% | [11]; at 1.2 µM -4% | [11]; at 3.7 µM -5% | [11]; at 11.0 µM -2% | [11]; at 33.0 µM 2% | [12]; [16] -12% | [13]; at 1.2 µM -2% | [13]; at 3.7 µM 2% | [13]; at 11.0 µM -5% | [13]; at 33.0 µM -22% | [14]; [16] 17% | [14]; at 50.0 µM 63.4% | [15]; at 1.2 µM 9% | [15]; at 3.7 µM 18% | [15]; [16] -7% | [15]; at 11.0 µM 28% | [15]; at 33.0 µM 55% | [1]; at 1.2 µM -4% | [1]; at 3.7 µM -8% | [1]; at 11.0 µM 10% | [2]; at 1.2 µM -6% | [2]; at 3.7 µM -4% | [2]; at 11.0 µM -4% | [3]; at 1.2 µM -3% | [3]; at 3.7 µM -4% | [3]; at 11.0 µM 28% | [4]; [16] -7% | [4]; at 50.0 µM 69.1%
